Compound activity deposited in PubChem by several laboratories.
Most compounds without a hit are left out; they make up all but 4.8% or so of the library.
TIM10 inh = TIM10 yeast growth inhibition; S. cerevisiae TIM10 strain growth, BacTiter-Glo luminescence, 24 h; inhibition, % at 10 µM; actives 1.4% (n = 330,000);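 active = inhibition of 40% or more at the single tested concentration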;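 note: wild-type TIM10 isogenic control strain grown at permissive 25 °C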
SKKanGAS inh = blocks kanamycin growth of S. pyogenes SKKanGAS strain. inhibition, % at 7.5 µM. actives 1.3% (n = 300,000). AID 1662. BacTiter-Glo, 6 h;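 active = mean replicate score, as percent of positive control median, at least 50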;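 note: strain carries kanamycin resistance gene driven by streptokinase promoter and grows in 40 µg/ml kanamycin; loss of luminescence reflects streptokinase promoter inhibition or plain growth inhibition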
tim10-1 inh = inhibits growth of tim10-1 mutant yeast; S. cerevisiae tim10-1 ts strain growth, BacTiter-Glo, 24 h; inhibition, % at 20 µM; AID 463190; actives 2.2% (n = 330,000);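 active = inhibition of at least 40%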;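 note: mutant grown at 25 °C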
PfHsp90 set2 = growth inhibition of yeast expressing Plasmodium Hsp90. S. cerevisiae expressing PfHsp90, BacTiter-Glo ATP, 48 h; yeast lacking PDR1 and PDR3 efflux regulators. inhibition, % at 9.4 µM. actives 0.32% (n = 310,000). AID 504621;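 active = every replicate shows inhibition above about 80%, whatever the replicate mean, limit read from the data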
tim23-1 inh = tim23-1 yeast growth inhibition; S. cerevisiae tim23-1 growth, BacTiter-Glo luminescence, 24 h; inhibition, % at 20 µM; actives 1.3% (n = 330,000); AID 463212;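 active = growth inhibition of the mutant yeast at or above 50%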;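 note: temperature-sensitive mutant grown at 25 °C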
NALP1 inh = inhibitors of NALP1 inflammasome in yeast; S. cerevisiae NALP1/ASC/caspase-1 growth, X-gal OD620, 72 h; inhibition, % at 10 µM; actives 0.61% (n = 280,000); AID 2071; in the data active = inhibition mostly above about 24%, no sharp cut-off; inactive = mostly below about 32%
tim10-1 confirm = confirmation of tim10-1 mutant yeast growth inhibitors | shares compounds with tim10-1 inh | S. cerevisiae tim10-1 ts strain growth, BacTiter-Glo, 24 h | inhibition, % at 20 µM | actives 56% (n = 7,400);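 active = inhibition of yeast growth at or above a set limit in either of two repeat tests at 20 µM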;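 note: tim10-1 mutant grown at permissive 25 °C to find synthetic lethal compounds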
A number is an active result.

How did O=C(Nc1nncs1)c1cccc(S(=O)(=O)N2CCc3ccccc32)c1 do in these assays?
TIM10 inh: inactive; SKKanGAS inh: inactive; tim10-1 inh: inactive; PfHsp90 set2: inactive; tim23-1 inh: inactive; NALP1 inh: inactive

What do the screens show for `Cc1cccc(OCC(=O)Nc2nccs2)c1C`?
TIM10 inh: inactive; SKKanGAS inh: inactive; tim10-1 inh: 42; PfHsp90 set2: inactive; tim23-1 inh: inactive; NALP1 inh: 38; tim10-1 confirm: inactive

How did C/C(=C\c1ccco1)C1C(C#N)=C(N)OC2=C1C(=O)CC(C)(C)C2 (stereo not given) do in these assays?
TIM10 inh: inactive; SKKanGAS inh: inactive; tim10-1 inh: inactive; PfHsp90 set2: inactive; tim23-1 inh: inactive; NALP1 inh: inactive

How did CCCCCCCCCCCCCCCC(=O)OC(CC(=O)O)C[N+](C)(C)C (stereo not given) do in these assays?
TIM10 inh: inactive; tim10-1 inh: 64; PfHsp90 set2: 109; tim23-1 inh: inactive; tim10-1 confirm: inactive

Results for COc1ccc(Cl)cc1NC(=O)CN1CCC(n2nnc3cc(C)ccc32)CC1 ?
TIM10 inh: inactive; SKKanGAS inh: inconclusive; tim10-1 inh: inactive; PfHsp90 set2: inactive; tim23-1 inh: inactive; NALP1 inh: inactive; tim10-1 confirm: inactive

What do the screens show for `CC(=O)c1sc(N/N=C\c2c(O)ccc3ccccc23)nc1C`?
TIM10 inh: inactive; SKKanGAS inh: 50; tim10-1 inh: 42; PfHsp90 set2: inactive; tim23-1 inh: inactive; tim10-1 confirm: inactive

What do the screens show for `CSc1ccc2nnc(-c3cccc(F)c3)n2n1`?
TIM10 inh: inactive; SKKanGAS inh: inactive; tim10-1 inh: 48.5; PfHsp90 set2: inactive; tim23-1 inh: inactive; NALP1 inh: inactive; tim10-1 confirm: 41.4

How did CCN(CC)CCCN(C(=O)c1ccco1)c1nc(-c2ccc(Cl)cc2)cs1 do in these assays?
TIM10 inh: inactive; SKKanGAS inh: inactive; tim10-1 inh: 41; PfHsp90 set2: inactive; tim23-1 inh: inactive; NALP1 inh: inactive; tim10-1 confirm: inactive

Results for CCCCN(C)/C=N/c1c(C#N)cnn1-c1ccc(C)cc1 ?
TIM10 inh: inactive; SKKanGAS inh: inactive; tim10-1 inh: inactive; PfHsp90 set2: inactive; tim23-1 inh: inactive; NALP1 inh: inactive

Results for Nc1ccc(C(=O)N/N=C/c2cccc(Oc3ccccc3)c2)cc1 ?
TIM10 inh: inactive; SKKanGAS inh: inactive; tim10-1 inh: inactive; PfHsp90 set2: inactive; tim23-1 inh: inactive; NALP1 inh: inactive

How did CC(C)(C)C(=O)CSc1ccc(S(=O)(=O)N2CCN(Cc3ccccc3)CC2)cn1 do in these assays?
TIM10 inh: inactive; tim10-1 inh: 41.9; PfHsp90 set2: inactive; tim23-1 inh: inactive; tim10-1 confirm: 35.7

How did O=C(Nc1ccc(Cl)cc1)C1CCCN(c2ncnc3c2nc2n3CCCCC2)C1 (stereo not given) do in these assays?
TIM10 inh: inactive; SKKanGAS inh: inactive; tim10-1 inh: 53; PfHsp90 set2: inactive; tim23-1 inh: inactive; NALP1 inh: inactive; tim10-1 confirm: inactive

What do the screens show for `CCOC(=O)c1cn[nH]c1NC(=S)Nc1ccc(Cl)cc1`?
TIM10 inh: inactive; SKKanGAS inh: inactive; tim10-1 inh: 41; tim23-1 inh: inactive; NALP1 inh: inactive; tim10-1 confirm: inactive

Results for O=C(c1cc2c(=O)n3ccccc3nc2s1)N1CCN(Cc2ccc3c(c2)OCO3)CC1 ?
TIM10 inh: inactive; SKKanGAS inh: inactive; tim10-1 inh: 43; tim23-1 inh: inactive; NALP1 inh: inactive; tim10-1 confirm: inactive

What do the screens show for `O=C1c2ccccc2NC(c2ccc(-c3ccc(F)cc3)o2)N1O` (stereo not given)?
TIM10 inh: inactive; tim10-1 inh: inactive; PfHsp90 set2: inactive; tim23-1 inh: inactive

Results for COc1ccccc1/C=C/C(=O)OCC(=O)Nc1c(C)nn(-c2ccccc2)c1C ?
TIM10 inh: inactive; tim10-1 inh: 45; tim23-1 inh: inactive; tim10-1 confirm: inactive

What do the screens show for `Cc1ccc2nc(NC(=O)C3CCN(S(=O)(=O)c4cccs4)CC3)sc2c1`?
TIM10 inh: inactive; SKKanGAS inh: inactive; tim10-1 inh: 42; PfHsp90 set2: inactive; tim23-1 inh: inactive; NALP1 inh: inactive; tim10-1 confirm: inactive
